Measured values as given in PubChem BioAssay (NCI).
About 83,000 compounds went through this panel and 20% of them were active in at least one assay; those are over-represented in the sample as a whole.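 Method: cells in 96-well plates; compound added at one concentration; 48 h incubation; percent growth measured; values under 10 scored active.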 Active and inactive are the calls of the source.

tested on: TK-10 renal; experiment: NCI-60 one-dose screen, 48 h (100 = growth as untreated, 0 = no growth, -100 = all killed); conditions: 10 µM unless noted

Row | SMILES | growth
1 | C/C(=C(\c1ccc(O)cc1)c1ccc(OCCN2CCCCCC2)cc1)c1ccc(Cl)cc1 | -95.2% (active)
2 | Brc1cccc(-c2cc(-c3ccc4c(c3)OC=CO4)[nH]n2)c1 | 108% (inactive)
3 | COc1ccc(C(C)=C(c2ccc(OCCN(C)C)cc2)c2ccc(OCCN(C)C)cc2)cc1 | -56.1% (active)
4 | NS(=O)(=O)c1ccc(Nc2nc(N/N=C/c3ccc4c(c3)OCO4)nc(Nc3ccccc3)n2)cc1 | 96.6% (inactive)
5 | COc1ccc(C2c3[nH]c4ccc(Cl)cc4c3CCN2c2oc(CO)nc2C#N)cc1 (stereo not given) | 93.9% (inactive)
6 | CCc1cc2c(cc1Cl)nc1c(=O)[nH]c(=O)nc-1n2CCOCC(C)C | 176% (inactive)
7 | COc1ccc(-c2c3c(cn2Cc2cccc(OC)c2)-c2oncc2CCC3)cc1 | 106% (inactive)
8 | COc1ccc(/C(=N\NC(N)=S)c2ccc(Cl)cc2)cc1OC | 83.3% (inactive)
9 | O=C(CSc1nnc(-c2ccc(Cl)cc2)n1-c1ccccc1)Nc1ccccc1Cl | 85.1% (inactive)
10 | COc1ccc(-c2c(C(N)=O)c(N)n(Cc3nc4ccccc4[nH]3)c(=O)c2C#N)c(OC)c1 | 150% (inactive)
11 | COc1ccc(-c2cnc(NC(=O)CCCCCCNC(=O)C(O)(O)C(F)(F)F)s2)cc1 | -20.1% (active)
12 | C#C[C@]1(O)CC[C@H]2[C@@H]3CC=C4c5sc(Nc6cc(C)cc(C)c6)nc5CC[C@]4(C)[C@H]3CC[C@@]21C | 62.8% (inactive)
13 | COC(=O)CNC(=O)c1cccc(-c2cc(=O)c3c(OC)c(OC)c(OC)cc3o2)c1 | 109% (inactive)
14 | CCC1=Cc2c(OC)cccc2OC12C=Cc1c(OC)cccc1O2 (stereo not given) | 101% (inactive)
15 | Cc1ccc2c(n1)C(=O)C(Cl)=C(Nc1ccc(C#N)cc1)C2=O | 104% (inactive)
16 | Cn1ncc2c(C(=O)c3ccc(F)cc3)nc(C(C)(C)C)nc21 | 82% (inactive)
17 | CN1c2ccccc2Sc2cc(/C=N/Nc3ccnc4cc(Cl)ccc34)ccc21 | 115% (inactive)
18 | COCCOc1ccc2ncc(C#Cc3cncc(C(=O)Nc4ccc(CN5CCN(C)CC5)c(C(F)(F)F)c4)c3)n2n1 | 14.3% (inactive)
19 | O=C(CCCCCCNC(=O)C(O)(O)C(F)(F)F)Nc1ncc(-c2ccccc2)s1 | -10.3% (active)
20 | CCCCN1C(=O)/C(=c2\sc3n(c2=O)C2C(NN=3)N(CC)C(=O)N2CC)c2cc(C)ccc21 (stereo not given) | 117% (inactive)
